PubChem BioAssay (Tox21)
“And” between values parts separate entries of the source, which are not always exact repeats. Equal values may be shown once. Results filed as inconclusive are left out. Entries that show only a call come without a potency. The source made the active and inactive calls. Unless noted, calls follow the shape of the dose curve; as a rule, active = well fitted curve in the direction sought with a large enough effect in the repeat runs; inconclusive = weak or mixed curves; inactive = no such curve, though single readings can be large; an effect the other way counts as inactive or inconclusive.

Legend:
[1] = qHTS assay to identify small molecule agonists of the peroxisome proliferator-activated receptor delta (PPARd) signaling pathway - cell viability counter screen (AID 743211); also: nearly all actives have a fitted effect of over 55% in size
Summary of the method: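 Tox21 library compounds, delivered in DMSO, were incubated 17 h with PPARd-bla HEK293H cells; cytotoxicity was taken from CellTiter-Glo luminescence read 30 min after reagent addition.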

[2] = target: Peroxisome proliferator-activated receptor delta (Homo sapiens) (UniProt Q03181); test: qHTS assay to identify small molecule agonists of the peroxisome proliferator-activated receptor delta (PPARd) signaling pathway (AID 743212; calls by dose curve)
Peroxisome proliferator-activated receptor delta (Homo sapiens), sequence (Q03181 whole entry, looked up): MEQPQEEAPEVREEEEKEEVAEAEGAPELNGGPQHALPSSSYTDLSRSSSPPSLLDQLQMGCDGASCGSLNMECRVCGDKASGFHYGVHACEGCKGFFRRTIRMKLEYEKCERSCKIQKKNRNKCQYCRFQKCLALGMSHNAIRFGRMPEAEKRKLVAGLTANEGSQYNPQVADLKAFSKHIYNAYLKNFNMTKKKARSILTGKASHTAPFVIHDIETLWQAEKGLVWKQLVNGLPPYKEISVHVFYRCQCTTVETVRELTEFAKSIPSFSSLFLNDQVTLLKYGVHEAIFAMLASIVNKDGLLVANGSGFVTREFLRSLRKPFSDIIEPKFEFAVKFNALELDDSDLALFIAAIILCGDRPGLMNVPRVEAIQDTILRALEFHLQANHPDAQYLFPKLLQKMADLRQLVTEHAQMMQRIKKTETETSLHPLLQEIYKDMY
Summary of the method: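 Read-out: beta-lactamase FRET fluorescence after 2 h room-temperature incubation with LiveBLAzer B/G substrate. Cells were HEK293H carrying a UAS-bla reporter for PPARd, treated at 37 C with DMSO-dissolved compounds.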

[3] = qHTS assay to identify small molecule antagonists of the peroxisome proliferator-activated receptor delta (PPARd) signaling pathway - cell viability counter screen (AID 743213); also: nearly all actives have a fitted effect of over 50% in size
Summary of the method: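 Agonist-stimulated (L165041, 300 nM final) HEK293H PPARd UAS-bla cells are exposed to compounds for 17 h at 37 C, and ATP-based luminescence (CellTiter-Glo) from the same wells reports cytotoxicity.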

[4] = target: Peroxisome proliferator-activated receptor delta (Homo sapiens) (UniProt Q03181); test: qHTS assay to identify small molecule antagonists of the peroxisome proliferator-activated receptor delta (PPARd) signaling pathway (AID 743215; active = well fitted inhibition curve with a large enough effect in the signal ratio in the repeat runs, not every such curve was filed as active; the % refers to the signal ratio; also: series mostly up to about 62 µM)
Summary of the method: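 HEK293H GeneBLAzer PPARd UAS-bla reporter cells; cpd + L165041 300 nM final, 17 h 37 C; LiveBLAzer B/G FRET substrate 2 h RT; fluorescence intensity read-out. Antagonist mode.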

[5] = qHTS assay to identify small molecule antagonists of the farnesoid-X-receptor (FXR) signaling pathway - cell viability counter screen (AID 743221; active = well fitted cell-killing curve with a large enough effect in the repeat runs, not every such curve was filed as active; also: nearly all actives have a fitted effect of over 50% in size)
Summary of the method: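 Cytotoxicity is taken from ATP luminescence (CellTiter-Glo, 30 min, room temperature) in FXR-bla HEK 293T cells previously incubated 16 h at 37 C with compound and chenodeoxycholic acid at 50 uM final.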

[6] = qHTS assay to identify small molecule agonists of the vitamin D receptor (VDR) signaling pathway - cell viability counter screen (AID 743224); also: series mostly up to about 63 µM; nearly all actives have a fitted effect of over 50% in size
Summary of the method: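 Cytotoxicity counter screen: VDR-bla cells, 16 h compound exposure at 37C, 5% CO2; CellTiter-Glo luminescence, 30 min RT, same wells as bla read.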

[7] = qHTS assay to identify small molecule antagonists of the vitamin D receptor (VDR) signaling pathway - cell viability counter screen (AID 743225); also: nearly all actives have a fitted effect of over 50% in size
Summary of the method: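 Same-well multiplex: following 16 h treatment of HEK 293T cells carrying a UAS-driven beta-lactamase reporter with compound and agonist (3 nM final), and a 2 h FRET substrate step, CellTiter-Glo was added and luminescence read after 30 min.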

[8] = qHTS assay to identify small molecule agonists of the NFkB signaling pathway (AID 1159509; active = well fitted curve in the direction sought with a large enough effect in the signal ratio in the repeat runs, not every such curve was filed as active; the % refers to the signal ratio; also: series mostly up to about 61 µM)
Summary of the method: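 Readout: FRET fluorescence, 405 nm excitation, 460/530 nm emission; beta-lactamase expression disrupts FRET. Cells: ME-180 stably carrying NF-kB-driven bla reporter. Compound exposure 5 hr, 37 C, 5% CO2.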

[9] = qHTS assay to identify small molecule agonists of the NFkB signaling pathway - cell viability counter screen (AID 1159515; calls by dose curve; also: series mostly up to about 61 µM; nearly all actives have a fitted effect of over 55% in size)
Summary of the method: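 ME-180 NFkB-bla cells, 2,000/well; overnight attach; compound 5 hr, 37 C/5% CO2; LiveBLAzer substrate 1.5 hr RT; then CellTiter-Glo in same wells, 30 min RT, luminescence read.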

[10] = qHTS assay to identify small molecule agonists of the endoplasmic reticulum stress response signaling pathway (AID 1159516; active = well fitted activation curve with a large enough effect in the signal ratio in the repeat runs, not every such curve was filed as active; the % refers to the signal ratio)
Summary of the method: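 HeLa ESRE-bla reporter line; cpd 5 h, 37 C/5% CO2; LiveBLAzer B/G FRET substrate 2 h RT; ex 405, em 460/530 nm.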

[11] = qHTS assay to identify small molecule agonists of the endoplasmic reticulum stress response signaling pathway - cell viability counter screen (AID 1159517; calls by dose curve)
Summary of the method: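 Steps: seed 1,500 ESRE-bla HeLa cells per well; incubate overnight at 37 C, 5% CO2; add compounds in DMSO for 5 hr; run FRET substrate 2 hr RT; add CellTiter-Glo, wait 30 min, read luminescence.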

[12] = qHTS assay to identify small molecule antagonists of the retinoid-related orphan receptor gamma (ROR-gamma) signaling pathway - cell viability counter screen (AID 1159520); also: nearly all actives have a fitted effect of over 50% in size; also: potency is read from the fitted curve at half-maximal effect
Summary of the method: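 Tet-on ROR gamma CHO cells were given compounds for 2 hr, then doxycycline hyclate at 1 uM final, and incubated 16 hr at 37 C. Viability was measured as ATP content by CellTiter-Glo luminescence.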

[13] = target: Nuclear receptor ROR-gamma (Homo sapiens) (UniProt P51449); test: qHTS assay to identify small molecule antagonists of the retinoid-related orphan receptor gamma (ROR-gamma) signaling pathway (AID 1159521; also: nearly all actives have a fitted effect of over 50% in size; also: potency is read from the fitted curve at half-maximal effect)
Summary of the method: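 Inducible-expression reporter assay: doxycycline (1 uM final) switched on RORγ in CHO cells bearing a ROR response element-luciferase construct, with test compounds present from 2 h beforehand. Decreased luminescence after 16 h defined antagonist activity.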

[14] = qHTS assay to identify small molecule agonists of the AP-1 signaling pathway - cell viability counter screen (AID 1159525; calls by dose curve; also: nearly all actives have a fitted effect of over 55% in size)
Summary of the method: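 Same-well cytotoxicity counter screen of the Tox21 10K library in ME-180 cells. The readout is ATP-dependent luminescence after 5 h compound treatment. Data are normalised to DMSO and tetra n-octyl ammonium bromide controls.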

[15] = qHTS assay to identify small molecule agonists of the AP-1 signaling pathway (AID 1159526; calls by dose curve)
[16] = qHTS assay to identify small molecule agonists of the farnesoid-X-receptor (FXR) signaling pathway - cell viability counter screen (AID 743218); also: nearly all actives have a fitted effect of over 45% in size
Summary of the method: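 Luminescence from CellTiter-Glo, read after 30 min at RT, reports viability of GeneBLAzer FXR-UAS-bla HEK 293T cells treated 16 h with compounds in the wells used for the beta-lactamase reporter.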

[17] = target: Vitamin D3 receptor (Homo sapiens) (UniProt P11473); test: qHTS assay to identify small molecule agonists of the vitamin D receptor (VDR) signaling pathway (AID 743222; calls by dose curve)
Vitamin D3 receptor (Homo sapiens), sequence (P11473 whole entry, looked up): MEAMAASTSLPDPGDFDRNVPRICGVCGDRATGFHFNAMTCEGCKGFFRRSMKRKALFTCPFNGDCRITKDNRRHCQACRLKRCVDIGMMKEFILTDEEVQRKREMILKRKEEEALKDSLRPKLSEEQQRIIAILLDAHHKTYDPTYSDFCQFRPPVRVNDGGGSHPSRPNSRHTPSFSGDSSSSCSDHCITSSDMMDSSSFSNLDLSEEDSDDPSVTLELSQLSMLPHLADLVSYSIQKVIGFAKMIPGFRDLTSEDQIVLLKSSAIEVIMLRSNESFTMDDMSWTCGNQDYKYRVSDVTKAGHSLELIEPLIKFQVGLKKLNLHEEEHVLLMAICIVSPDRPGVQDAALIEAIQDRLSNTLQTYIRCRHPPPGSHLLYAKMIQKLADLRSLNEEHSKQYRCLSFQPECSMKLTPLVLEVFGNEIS
Summary of the method: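 Beta-lactamase reporter readout (LiveBLAzer B/G FRET, 2 h RT) in VDR-bla cells after 16 h compound treatment at 37C, 5% CO2; cells pre-incubated 4 h before pin transfer of DMSO solutions.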

[18] = target: Vitamin D3 receptor (Homo sapiens) (UniProt P11473); test: qHTS assay to identify small molecule antagonists of the vitamin D receptor (VDR) signaling pathway (AID 743223; active = well fitted inhibition curve with a large enough effect in the signal ratio in the repeat runs, not every such curve was filed as active; the % refers to the signal ratio)
Summary of the method: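 Quantitative HTS in VDR-bla reporter cells stimulated with 1alpha,25-dihydroxyvitamin D3, 3 nM final. Compound exposure 16 h, 37C, 5% CO2. Read-out: beta-lactamase FRET substrate fluorescence, 2 h RT.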

[19] = target: Bile acid receptor (Homo sapiens) (UniProt Q96RI1); test: qHTS assay to identify small molecule antagonists of the farnesoid-X-receptor (FXR) signaling pathway (AID 743217; active = well fitted inhibition curve with a large enough effect in the signal ratio in the repeat runs, not every such curve was filed as active; the % refers to the signal ratio)
Bile acid receptor (Homo sapiens), sequence (Q96RI1 whole entry, looked up): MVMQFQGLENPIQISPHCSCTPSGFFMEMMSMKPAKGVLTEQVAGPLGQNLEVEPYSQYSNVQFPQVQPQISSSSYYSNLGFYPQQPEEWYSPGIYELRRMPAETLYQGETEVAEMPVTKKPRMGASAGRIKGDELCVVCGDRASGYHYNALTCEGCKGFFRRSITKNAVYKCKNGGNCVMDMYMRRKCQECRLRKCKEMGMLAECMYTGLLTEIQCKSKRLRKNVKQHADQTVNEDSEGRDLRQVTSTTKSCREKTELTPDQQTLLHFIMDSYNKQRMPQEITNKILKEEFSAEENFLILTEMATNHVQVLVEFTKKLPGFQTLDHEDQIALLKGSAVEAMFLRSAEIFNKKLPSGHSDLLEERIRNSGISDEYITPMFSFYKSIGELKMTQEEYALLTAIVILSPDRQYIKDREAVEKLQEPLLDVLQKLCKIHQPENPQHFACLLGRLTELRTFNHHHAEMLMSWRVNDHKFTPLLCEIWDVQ
Summary of the method: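 Read-out: beta-lactamase FRET fluorescence (LiveBLAzer B/G substrate, 2 h, room temperature) in GeneBLAzer FXR-UAS-bla HEK 293T cells. Compounds were co-dosed with 50 uM chenodeoxycholic acid (final) and incubated 16 h at 37 °C.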

[20] = target: Bile acid receptor (Homo sapiens) (UniProt Q96RI1); test: qHTS assay to identify small molecule agonists of the farnesoid-X-receptor (FXR) signaling pathway (AID 743220; active = well fitted activation curve with a large enough effect in the signal ratio in the repeat runs, not every such curve was filed as active; the % refers to the signal ratio)
Summary of the method: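 FXR-UAS-bla HEK 293T cells carrying a UAS-driven beta-lactamase reporter were plated for 5 h at 37C/5% CO2, then exposed to DMSO-dissolved Tox21 10K compounds for 16 h at 37C. A LiveBLAzer B/G FRET substrate was loaded for 2 h at room temperature before fluorescence reading.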

Row | Compound | outcome [1] | outcome [2] | outcome [3] | Potency [4] | outcome [5] | outcome [6] | outcome [7] | outcome [8] | outcome [9] | outcome [10] | outcome [11] | Potency [12] | Potency [13] | Potency [14] | Potency [15] | outcome [16] | outcome [17] | outcome [18] | outcome [19] | outcome [20]
1 | Nc1ccc(Oc2ccc(N)cc2)cc1 | inactive | inactive | inactive | inactive | inactive | inactive | inactive | inactive | inactive | inactive | inactive | inactive | inactive | inactive | inactive |  |  |  |  | 
2 | O=[N+]([O-])c1ccccc1 | inactive | inactive | inactive | inactive | inactive |  | inactive | inactive | inactive | inactive | inactive | inactive | inactive | inactive | inactive | inactive |  |  |  | 
3 | Cc1ccc(N)cc1Cl | inactive |  | inactive |  | inactive |  | inactive | inactive | inactive | inactive | inactive | inactive | inactive | inactive | inactive |  | inactive | inactive |  | 
4 | O=C1CCCN1 | inactive | inactive | inactive | inactive | inactive | inactive | inactive | inactive | inactive | inactive | inactive | inactive | inactive | inactive | inactive |  |  |  | inactive | inactive
5 | O=c1ccc(=O)[nH][nH]1 | inactive |  | inactive |  | inactive | inactive | inactive | inactive | inactive | inactive | inactive | inactive | inactive | inactive | inactive |  |  | inactive | inactive | inactive
6 | CCN(CC)CCO | inactive | inactive | inactive | inactive | inactive | inactive | inactive | inactive | inactive | inactive | inactive | inactive | inactive | inactive | inactive | inactive |  |  |  | 
7 | CC1C=[C-]C=C1.[C-]#[O+].[C-]#[O+].[C-]#[O+].[Mn] | inactive | inactive | inactive | inactive | inactive |  | inactive | inactive | inactive | inactive | inactive | inactive | inactive | inactive | inactive |  |  | inactive | inactive | inactive
8 | CC(Br)C(=O)O (stereo not drawn) | inactive | inactive | inactive | inactive | inactive |  | inactive | inactive | inactive | inactive | inactive | inactive | inactive | inactive | inactive |  | inactive | inactive |  | 
9 | c1ccc(OP(Oc2ccccc2)Oc2ccccc2)cc1 | inactive |  | inactive |  | inactive | inactive | inactive | inactive | inactive | inactive | inactive | inactive | inactive | inactive | inactive | inactive | inactive | inactive |  | 
10 | CCC[CH2][Sn]([Cl])([Cl])[Cl] | inactive | inactive | inactive | inactive | inactive |  | inactive | inactive | inactive | inactive | inactive | inactive | inactive | inactive | inactive |  |  |  | inactive | inactive
11 | CC(C)(C)OOC(=O)c1ccccc1 | inactive | inactive | inactive | inactive | inactive | inactive | inactive | inactive | inactive | inactive | inactive | inactive | inactive | inactive | inactive | inactive | inactive | inactive |  | 
12 | CCCCN(CCCC)SN(C)C(=O)Oc1cccc2c1OC(C)(C)C2 | inactive | inactive | inactive | inactive | inactive | inactive | inactive | inactive | inactive | inactive | inactive | 62.1 µM (active) | 22 µM (active) and 30.6 µM (active) | inactive | inactive | inactive | inactive | inactive |  | 
13 | CCN(CC)c1ccccc1 | inactive |  | inactive |  | inactive | inactive | inactive | inactive | inactive | inactive | inactive | inactive | inactive | inactive | inactive | inactive | inactive | inactive | inactive | inactive
14 | C=CC(N)=O | inactive | inactive | inactive | inactive | inactive | inactive | inactive | inactive | inactive | inactive | inactive | inactive | inactive | inactive | inactive | inactive |  | inactive |  | 
15 | COP(N)(=O)SC (stereo not drawn) | inactive | inactive | inactive | inactive | inactive | inactive | inactive | inactive | inactive | inactive | inactive | inactive | inactive | inactive | inactive | inactive | inactive | inactive | inactive | inactive
16 | CCOC(=O)c1ccccc1C(=O)OCC | inactive | inactive | inactive | inactive | inactive | inactive | inactive | inactive | inactive | inactive | inactive | inactive | inactive | inactive | inactive | inactive | inactive | inactive |  | 
17 | C1CN2CCN1CC2 | inactive |  | inactive |  | inactive |  | inactive | inactive | inactive | inactive | inactive | inactive | inactive | inactive | inactive | inactive |  | inactive |  | 
18 | CNC(=O)Oc1ccccc1OC(C)C | inactive | inactive | inactive | inactive | inactive |  | inactive | inactive | inactive | inactive | inactive | inactive | inactive | inactive | inactive | inactive | inactive | inactive |  | 
